In the supplement of paper PMC11417369:
± gives the standard deviation of the averaged measurements. Whole data set: some 25,000 sequences, median “ln(normalized median fluorescence intensity)” near 7.9, cut for the highest 2% near 11. Only a selection was taken, and the highest values are over-represented in it overall.

Each sequence was assayed on PfAP2-I AP2 domain 3 (GST-tagged) (assay: gcPBM binding intensity (ln(normalized median fluorescence intensity)); higher = stronger DNA binding).
In short: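 Binding of GST-tagged P. falciparum DNA-binding domains, expressed in E. coli and used at about 25 μg on average, was carried out for 1 h in 1× PBS containing 1% milk, 0.2 mg/ml BSA, 0.5% salmon testes DNA and 0.03% Triton X-100. The target was an Agilent 4 × 180k array of primer-extended double-stranded 36-bp intergenic genomic probes plus negative controls, read with Alexa488 anti-GST antibody at 488 nm. Binding intensity is the highest Masliner-normalised natural-log median intensity across replicate spots of either probe orientation.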

| Sequence | gcPBM binding intensity (ln) |
| --- | --- |
| TATATATATATGTGCACACATATATAATATGTATAA [CACACA_site715] | 10.1 ± 0.42 |
| TGCATAAATTTATGCACACATAAAAAAAAAAAAAAA [CACACA_site2923] | 10 ± 0.64 |
| ATAGTTACACAATGGTGTACAAGTCAATATATTTCT [XGTACX_site4614] | 7.95 ± 0.33 |
| AATTATTGTGAAGGGAAAACAAAAAAGTTTATAATT [CACACA_negctrl_site1337] | 8.01 ± 0.72 |
| AAATAGTTGTTAAAGGTGCACAATATGGATATAAGA | 11.5 ± 0.38 |
| AAATAATTAGAAATAGTGCACATAATTAAGGGATAC | 11.5 ± 0.31 |
| TAATATAATATATAGGTGCAATATTAACAAAAATTT | 11 ± 0.44 |
| ATAAATTTTTAAACAGCACACATAAATATAATATAT [CACACA_site8691] | 8.28 ± 0.4 |
| GTATATTTTATTTTATGTACATATTCATTTTTTATT [XGTACX_site561] | 8.3 ± 0.4 |
| TAATAAATGTTATTAGTGCATAATAGATAATATATT | 10.8 ± 0.64 |
| ATATAGATCTACACTGCACACATTTTTAACACTGCT [CACACA_site1882] | 9.04 ± 0.5 |
| TTTTTTTTTCTTCTTTTCAAATTTAAGAAATTATAA [CACACA_negctrl_site18] | 7.55 ± 0.57 |
| GTGCATAAATCATACACACACACATATATATATATA [CACACA_site2423] | 10.4 ± 0.67 |
| ATAAAGAATATAAATACACACTTAAATATAGATTAT [CACACA_site7804] | 7.6 ± 0.45 |
| TTCATAATAAAAAGGTGTACATATATATATATATAT [XGTACX_site2829] | 9.71 ± 0.2 |
| ACTAAACGAATAAATTGTACAAAGAAATATATTCAT [XGTACX_site6766] | 7.83 ± 0.54 |
| ACTCTCTTATATTAAACACACATATTTATAGGTATA [CACACA_site7302] | 8.07 ± 0.45 |
| ATAAAATAAAACAACACACACGAATGTATAAATATA [CACACA_site4643] | 7.66 ± 0.66 |
| ATGGATTTTACCATAGCACACATATATGAATATTTT [CACACA_site8535] | 7.96 ± 0.54 |
| TAAATATATAAACACACACACATTAATACAGATATT [CACACA_site5851] | 7.72 ± 0.54 |
| GTGTGGTTACAGACACGAACACATTTTTTAAATATT [CACACA_negctrl_site83] | 7.83 ± 0.28 |
| TATATGTATGTATGTACACACAAAAAATGGAATATA [CACACA_site3717] | 7.93 ± 0.35 |
| CATTAAAATATGAGATGTACACAATATCTATTATAT [XGTACX_site4979] | 7.82 ± 0.51 |

| Sequence | gcPBM binding intensity (ln) |
| --- | --- |
| AGGAAAATTATGAATGGTACAGAATATATTAGGAGA [XGTACX_site6282] | 8.05 ± 0.74 |
| TTGATATATAATAATACACACTTACATAATTAATTA [CACACA_site4320] | 7.88 ± 0.37 |
| TATATTATTATATATTGTACTTTTTATATTTGCATT [XGTACX_site2978] | 7.72 ± 0.49 |
| AATATAAACACAAACACACACATATATATATATATA [CACACA_site4307] | 9.49 ± 0.45 |
| AGTAGTCTGGAGAAAAGTACATAGTATCTGGTAGCT [XGTACX_site2027] | 7.98 ± 0.52 |
| TATTTTGCAAAATGTGCATGTTGTGTATTATGTGAC [TGCATGCA_site59] | 8.97 ± 0.51 |
| ATAAGTATAAGAATCAGTACACAGTTTCTACATACT [XGTACX_site5834] | 7.56 ± 0.51 |
| AAATAAAATTATAATACATGCATACATACATATATA [TGCATGCA_site69] | 7.9 ± 0.54 |
| TATATATATATATTCACACATAAAAATAAAATAAAA [CACACA_site4774] | 9.2 ± 0.13 |
| ATTATAATGGTAAAGTGTACAAATTTTTATTACACC [XGTACX_site5274] | 8.49 ± 0.092 |
| TAAAATATTTCAAAGGTGCAATGATAATTTAAGACG [GTGCAC_site9609] | 10.6 ± 0.54 |
| TATATATATATAATAGTGCATAAATAAATATATAAA | 11.2 ± 0.45 |
| TTTAGCACAAACAAAAAAAAAATAGAAAAAAATATA [CACACA_negctrl_site1772] | 7.59 ± 0.61 |
| AATATATATTTATATTGTACATATATATATATTTCT [XGTACX_site2603] | 7.55 ± 0.34 |
| AAAATTAAAATACGTACACACCTTATCTTTTTGGCT [CACACA_site4311] | 8.21 ± 0.19 |
| AATTTTTAGAAGAACACACACATATATATTATGACC [CACACA_site246] | 7.75 ± 0.65 |
| ATCCTTTATAAATAAGTGCATATAAAAAATAATATT [GTGCAC_site9759] | 10.1 ± 0.3 |
| CACTAAAAGAAACACACACACACACCCATATATATA [CACACA_site4151] | 8.44 ± 0.75 |
| AATATTATAAATGATACACACTTAAAATACAGACAC [CACACA_site8868] | 8.19 ± 0.4 |
| AGAAGAAAAGAAATATGTACATAAACGTCTGAACTA [XGTACX_site1699] | 7.8 ± 0.71 |
| ATTTAAATACAAAATTGTACTTTTCTATATTTAACA [XGTACX_site6146] | 7.79 ± 0.41 |
| ATATATATATATAGTGCACACTTAAGAATATAAAGA [CACACA_site4771] | 11.5 ± 0.27 |
| AAAATATAATATAATGCACACATAAAAAAAAAAAAA [CACACA_site7989] | 11.1 ± 0.49 |

| Sequence | gcPBM binding intensity (ln) |
| --- | --- |
| ATATATTATATTATATGTACTTAAAAAAGTGCAAAG [XGTACX_site318] | 8.485 ± 0.035 |
| AGGATATGCAGACACACACACATATAGATTTATATA [CACACA_site7100] | 7.74 ± 0.55 |
| TAATTATTTTAAAAAGTGCATTAAAAGATATTAAAT [GTGCAC_site9694] | 11.4 ± 0.56 |
| ATAAAATATCAATACCGTACACAAGCAGGTAAAATA [XGTACX_site3719] | 7.82 ± 0.8 |
| AATATTGCACCATTTTGTACATAATATATTCAAATA [XGTACX_site475] | 11.7 ± 0.74 |
| TGTATAATATTTGGTGCACACAAATTAACAACTGTT [CACACA_site9245] | 11.1 ± 0.54 |
| TTTTATTGTTGTTATACACACCATATAAAATATTTC [CACACA_site4983] | 7.92 ± 0.6 |
| AAAGCACCCATGCACACACACAAAGGAAAAGAAAAA [CACACA_site6249] | 8.32 ± 0.38 |
| GTTATAATTGAACTAGTGCATAAATATATTTTAATT [GTGCAC_site9851] | 11.1 ± 0.45 |
| TTTTTTTTTTGTAATTGTACTTTTTTAATACTTCTA [XGTACX_site4195] | 7.74 ± 0.82 |
| AATTTGTAAAATAAGGTGCGTATAAAAAATTATATT [GTGCAC_site9676] | 9.71 ± 0.2 |
| TTAATATAACTTTTTGCACACTTAATTTTTTTTTTT [CACACA_site3364] | 9.32 ± 0.085 |
| TTGTATTCATATGGTTGTACATATTAAAAGTTCTAA [XGTACX_site7255] | 7.73 ± 0.31 |
| TTTATTTTTAACAGTGCACACATAACTTAATTATAT [CACACA_site8681] | 10.69 ± 0.071 |
| ATTTTTTTTTAATGCAATATATTTTGAAAATTTTAT [CACACA_negctrl_site753] | 8.62 ± 0.27 |
| TTTGTTATATTTAATACACACATATTATAAACCCAT [CACACA_site3716] | 7.95 ± 0.59 |
| CATATTATATTCTGCTTACACACATATATATATATA [CACACA_site3059] | 9.36 ± 0.29 |
| GTACATTATATATATACACACATACATAATAAAGAA [CACACA_site5528] | 8.12 ± 0.23 |
| AATTAGCTATTTAAAAATATATAAAATTTATATATA [CACACA_negctrl_site390] | 7.47 ± 0.2 |
| GTTTATGTATTATTATGTACGTATCATAATATATAT [XGTACX_site2385] | 8.28 ± 0.38 |
| GCCATTAATTTATACACACACATTATAACTTTTTAT [CACACA_site6492] | 8.29 ± 0.49 |
| ATTATGTACAAAATGGTGCAATATTATACATATATA [GTGCAC_site9468] | 11.1 ± 0.49 |
| AAAATATAATATAATGCACACATAAACAAAAAAAAA [CACACA_site8161] | 10.9 ± 0.74 |

| Sequence | gcPBM binding intensity (ln) |
| --- | --- |
| ATTAATAAAAAATTTTAAAAAATAAATAAAATAAAA [TGCATGCA_negctrl_site113] | 7.58 ± 0.42 |
| AATTAATGGTTAAAGGTGCACAATACATATATTACA [GTGCAC_site9943] | 11.32 ± 0.035 |
| AAATTTGGCAAACACACACACACACCCACAGAGACA [CACACA_site4490] | 8.305 ± 0.021 |
| ATATATTTTTTAAACACACACATAAATATTTGTGTA [CACACA_site2879] | 7.84 ± 0.49 |
| AAAATTTAATATAATGCACACATAAAAAAAAATTCA [CACACA_site8640] | 10.9 ± 0.92 |
| TATATATTTGTTCACACACACACAAAAAAAAAAAAA [CACACA_site2475] | 8.08 ± 0.52 |
| CTATTATCGGTTCCTACACACAAATATATATGTCTA [CACACA_site3579] | 8.1 ± 0.57 |
| TATGTGTGACAAAATTGTACGGTCTCTTTATTTTGT [XGTACX_site2679] | 7.72 ± 0.54 |
| TATAAAATAAATTGTGCACACATATTTATAAATATG [CACACA_site2330] | 10.71 ± 0.078 |
| TTTTGTTATTTTTCAGTGCAATATGATAATAATATA | 10.5 ± 0.46 |
| TTTTCCATAAGAATTACACACAGAAAGGATAAGTAT [CACACA_site105] | 8.04 ± 0.73 |
| ATAAATCAAATGCACACACACAAAAAAAAAAAAAAA [CACACA_site6221] | 9.31 ± 0.16 |
| TTTAGATATATGGTAGTGCATAATAAAAATATAGCC [GTGCAC_site9449] | 11.1 ± 0.67 |
| TACACATAATATAATGCATGTGTGATGTATGTTTAA [TGCATGCA_site697] | 8.09 ± 0.66 |
| ACTACAAGGCAATACAGTACATATAAATGTCATAAT [XGTACX_site8468] | 7.85 ± 0.45 |
| AAAAAAAAAATTTTCGTGCACATAAGAAAATTTAAA [GTGCAC_site9788] | 10.3 ± 0.16 |
| TAAATAATTTATAAGTGTACTATTATTGCACGAATA [XGTACX_site7715] | 11.1 ± 0.57 |
| ATATCGTGTGCATTAACACACATTTATTTGAATAAA [CACACA_site7162] | 10.9 ± 0.5 |
| TTTGGGTATACACATACATGCATGTCCTTATATATA [TGCATGCA_site84] | 7.86 ± 0.63 |
| ATTAGTAAATTTATATGTACACATTGTTATTTTATA [XGTACX_site1177] | 8.13 ± 0.23 |
| ATAAAATATAAAAACGCACACAATTATAAGGGTGTA [CACACA_site177] | 7.95 ± 0.35 |
